CYP2C19 inhib – human CYP2C19 inhibition. CYP2C19 Supersomes, luciferin-H EGE luminescence, 30 min. P33261. inhibition, % at 5 µM. 96,000 compounds, 21% hits;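 active = CYP2C19 inhibition above a set limit at 5 µM in the primary screen, cut at about 50% in these data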;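 also: plate controls were negative control wells for no effect and 2.5 mM tranylcypromine positive control for full effect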
PostGolgi yeast – growth inhibition of a yeast mutant, post-Golgi transport screen. post-Golgi transport phenotypic cell assay. inhibition, % at 10 µM. 98,000 compounds, 0.9% hits. AID 739;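 also: yeast cells grown in 1536-well plates; yeast grown about 18 h at 30C before absorbance read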
PostGolgi ctrl – yeast control strain growth, post-Golgi counter-screen; efflux-deficient yeast background strain, growth absorbance A615, 16 h; inhibition, % at 10 µM; 98,000 compounds, 5% hits; AID 738
CYP2C9 activ – activators of human CYP2C9; P11712; recombinant CYP2C9, luciferin-H conversion, luminescence; stronger effect = higher value; factor 1 = untreated enzyme, 0 = blocked; activation factor at 5 µM; 96,000 compounds, 1.4% hits; AID 1024;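 active = activation factor of 2 or more for CYP2C9 at a 5 µM dose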;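 also: 0 = sulfaphenazole-blocked wells and 1 = vehicle-only wells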
Target sequence (P11712 whole entry, looked up): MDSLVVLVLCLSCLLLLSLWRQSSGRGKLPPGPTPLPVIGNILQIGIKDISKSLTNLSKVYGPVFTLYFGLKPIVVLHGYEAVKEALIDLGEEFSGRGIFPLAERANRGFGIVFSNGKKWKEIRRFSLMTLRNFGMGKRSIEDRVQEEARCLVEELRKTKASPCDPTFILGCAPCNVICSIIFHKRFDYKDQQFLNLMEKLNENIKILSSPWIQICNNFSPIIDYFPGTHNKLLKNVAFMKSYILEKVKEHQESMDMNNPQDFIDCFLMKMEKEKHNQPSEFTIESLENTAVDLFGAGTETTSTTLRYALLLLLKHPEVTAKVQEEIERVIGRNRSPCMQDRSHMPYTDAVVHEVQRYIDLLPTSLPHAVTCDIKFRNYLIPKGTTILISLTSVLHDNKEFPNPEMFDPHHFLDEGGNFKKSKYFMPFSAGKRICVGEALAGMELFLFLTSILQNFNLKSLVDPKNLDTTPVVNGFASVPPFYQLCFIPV
CYP2C9 inh – blocks human cytochrome P450 2C9. P11712. CYP2C9 Supersomes, luciferin-H conversion, luminescence. inhibition, % at 5 µM. 96,000 compounds, 20% hits. AID 777;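 active = blocking of liver enzyme CYP2C9 beyond about 50% at 5 µM, limit read from the data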
CYP2C19 activ – increases human CYP2C19 enzyme activity | P33261 | recombinant CYP2C19, luciferin-H EGE luminescence; stronger effect = higher value; 0 = fully inhibited enzyme, 1 = untreated enzyme | activation factor at 5 µM | 96,000 tested, under 10 active;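 active = activation factor of at least 2 at 5 µM in the primary screen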;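 also: 0 = wells with 2.5 mM tranylcypromine and 1 = vehicle-only wells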
An asterisk follows results filed as active; · = no result given. Only some compounds are listed: those with a hit (about 32% of all), similar ones and a draw of the others. Rule as the data show it, unless noted: active = inhibition above about 30%; inactive = the rest.

SMILES	CYP2C19 inhib	PostGolgi yeast	PostGolgi ctrl	CYP2C9 activ	CYP2C9 inh	CYP2C19 activ
CCOC(=O)Cn1c(=O)oc2cc(S(=O)(=O)N3CCN(c4ccccn4)CC3)ccc21	25.2	-0.5	-7.0	0.8	24.7	0.7
CC(=O)Nc1ccc(S(=O)(=O)N(C2=NCC(C)S2)c2ccccc2)cc1 (configuration not stated)	·	0.3	2.4	·	·	·
Cc1ccccc1OCC(=O)Nn1c(COc2ccccc2)nc2ccccc2c1=O	34.3	-8.3	15.7	0	99.6*	0.7
O=C(NC1CCCCC1)C(c1ccc2ncccc2c1)N(Cc1ccccc1)C(=O)c1cccs1 (configuration not stated)	10.9	-8.4	1.1	0.3	73.3*	0.9
CCC1(C)Cc2ccccc2-c2nc3n(c(=O)c21)CC(C(=O)O)S3 (configuration not stated)	-0.8	9.4	9.3	0.3	68.9*	1
COc1ccc(NC(=O)C2CCCN(S(=O)(=O)c3c(C)n[nH]c3C)C2)c(OC)c1 (configuration not stated)	52.5*	-7.0	1.8	0.7	29.6	0.5
Cc1cc(NC(=O)CSC2=NCCS2)no1	34.6	-5.4	30.5*	0.9	11.5	0.7
CCOC(=O)C1CCN(C(=O)NC23CC4CC(CC(C4)C2)C3)CC1	48.2	1.9	13.3	0.9	11.1	0.5
CCOc1ccc(C2CC(c3cccc(OC)c3OC)n3nnnc3N2)cc1Cl (configuration not stated)	97.7*	-1.0	-0.7	0.1	89.2*	0
O=c1cc(CSc2nnc(-c3ccco3)o2)c2ccccc2[nH]1	7.8	-8.0	-1.8	0.9	8.9	0.9
COc1cc(C(O)P(=O)(OC2CCCCC2)c2ccc(N(C)C)cc2)cc(OC)c1OC (configuration not stated)	83.8*	-1.6	10.9	0.7	26.6	0.2
COC(=O)COc1ccc(S(=O)(=O)Nc2ccc(C(N)=O)cc2)cc1C	20.0	4.1	1.5	0.5	54.8*	0.8
Cc1ccc(NC(=O)/C(=C\c2cccnc2)NC(=O)c2ccco2)cc1	6.0	8.9	-0.3	0.9	10.1	0.9
CCn1nnnc1SCC(=O)c1ccc(NC(C)=O)cc1	13.2	-5.2	15.1	0.8	21.7	0.9
O=C(C1CCC(CNc2c(N3CCOCC3)c(=O)c2=O)CC1)N1CCN(c2ccccc2)CC1 (configuration not stated)	-12.7	-2.0	5.2	1	-1.1	1.1
CS(=O)c1ccccc1COC(=O)Nc1ccc(Cl)cc1 (configuration not stated)	94.6*	-9.5	13.7	0.5	45.5	0.1
Cc1cc(N2CCCC2)ccc1/C=N/n1cnnc1	99.0*	4.0	13.4	0.1	86.1*	0
CCOc1ccc(C2=CS/C(=C(\C#N)c3nnc4n3CCCCC4)N2CC)cc1	53.9*	1.8	24.7	0.8	18.2	0.5
COc1cc2c(cc1OC)-c1cc(NC3CCCCC3)nc(=O)n1CC2	-3.3	-3.0	-5.2	1	-0.7	1
COC(=O)C(C(=O)OC)c1ccccc1[N+](=O)[O-]	6.4	2.1	-4.5	1	-0.6	0.9
COc1ccc(OC)c(NC(=O)CN(c2ccc(C)cc2)S(=O)(=O)c2c(C)noc2C)c1	19.5	-10.2	8.8	0.8	18.6	0.8
O=C(CCNS(=O)(=O)c1ccc(Cl)cc1)N1CCC2(O)CCCCC2C1 (configuration not stated)	-8.9	-3.4	0.4	0.8	15.9	1.1
O=c1c2cc(N3CCOCC3)ccc2[nH]c(=S)n1Cc1ccco1	28.1	9.3	2.1	0.5	53.0*	0.7
CCCN(CCC)c1nc2ccccc2n2c(C)nnc12	17.3	9.8	45.0*	0.9	13.2	0.8
COc1ccc(OC)c(-n2c(SCC(=O)NCc3ccco3)nnc2-c2c[nH]c3ccccc23)c1	39.3	1.4	4.4	0.3	65.7*	0.6
SMILES	CYP2C19 inhib	PostGolgi yeast	PostGolgi ctrl	CYP2C9 activ	CYP2C9 inh	CYP2C19 activ
CCOc1ccc(NC(=O)CSc2nnc(-c3ccccc3Cl)n2Cc2ccco2)cc1	86.1*	7.5	35.2*	0	96.4*	0.1
N#CC(C(=O)NC1CC1)c1nc2ccccc2nc1N1CCN(C/C=C/c2ccccc2)CC1 (configuration not stated)	4.8	1.9	20.9	0.6	44.9	1
Cc1ccc2c(Cl)c(C(=O)NCC3CCCO3)sc2c1 (configuration not stated)	28.5	-5.6	14.5	0.9	6.7	0.7
CCOC(=O)C1CCCN(C(=O)c2cc3ncc(Br)cn3n2)C1 (configuration not stated)	1.9	-5.3	10.3	1	-3.0	1
Cc1ccc(OCC(=O)Nn2c(C)nc3ccccc3c2=O)c(C(C)C)c1	4.1	-2.2	12.3	0	97.6*	1
Cc1cc(C(=O)CN2C(=O)NC(c3ccccc3)(c3ccccc3)C2=O)c(C)n1Cc1ccccc1	28.9	7.8	13.8	0.3	69.7*	0.7
Clc1cccc(CSc2nnc(-c3c[nH]c4ccccc34)o2)c1	-1.5	-5.7	24.8	0.7	26.7	1
COc1ccccc1CC(=O)Nc1ccc(OC)c(OC)c1	28.8	7.1	7.5	1.2	-18.4	0.7
Clc1ccc(-c2nnc3sc(Cc4cccs4)nn23)cc1	22.0	·	·	0.9	13.2	0.8
Cc1cc(C(=O)CSc2nnnn2-c2ccccc2)c(C)n1CCc1ccccc1	50.5*	-5.3	4.8	1.1	-5.5	0.5
CCOCCn1c(CN2CCN(c3cccc(Cl)c3)CC2)nc2c1c(=O)n(C)c(=O)n2C	49.9	-8.2	16.2	0.2	80.2*	0.5
O=C(NCCc1ccc(Cl)cc1)C1CCC(=O)N1Cc1ccccc1Cl (configuration not stated)	36.3	-8.1	11.2	0.6	44.3	0.6
COc1ccc(CN2CCCC2C(=O)Nc2ccc(OC)c(OC)c2)cc1OC (configuration not stated)	54.0*	3.1	-2.0	0.5	49.9	0.5
CCCCCSc1nc2c(c(=O)[nH]c(=O)n2C)n1CCc1ccccc1	0.1	·	·	1	-3.4	1
Cc1ccc(OCCN2C(=O)CSC2=O)cc1	34.9	9.1	11.3	0.9	9.7	0.7
Cc1ccc(C)c(-c2csc(N)c2C(=O)OC(C)C)c1	69.2*	26.1	25.6	0.3	67.0*	0.3
Oc1ccc(-c2nc3ncccn3c2Nc2ccc3c(c2)OCO3)cc1	43.8	4.9	12.6	0.4	58.6*	0.6
COc1ccccc1NCCC(=O)OCC(=O)Nc1ccc(Cl)cn1	79.8*	-4.5	10.7	0.5	46.8	0.2
CCOC(=O)/C(C#N)=C/c1cc(C)n(-c2ccc(C)cc2)c1C	15.7	-2.0	19.4	0.4	55.1*	0.8
CCOC(=O)c1cccc(NC(=O)Cn2cc3c(n2)CCC(C)C3)c1 (configuration not stated)	29.2	-2.0	10.2	0.2	75.4*	0.7
Nc1ncnc2c1ncn2CCN1CCOCC1	90.0*	2.8	5.8	0.5	48.0	0.1
O=C(CN(Cc1ccccc1F)C(=O)Cn1nnc(-c2cccs2)n1)NC1CCCCC1	3.9	5.1	0.1	0.7	30.9	1
S=C(NCCSCc1ccc(Cl)cc1Cl)Nc1ccccc1	52.4*	-10.3	11.3	2.3*	-131.3	0.5

High-throughput results as filed in PubChem BioAssay.
